Compounds without any hit were thinned out: in the full panel of roughly 83,000, 20% have a hit.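 For each line, cells grew in 96-well plates with the test compound present at a single concentration for 48 hours.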 Activity calls are given as the source filed them. How the source made its calls: active means growth percent below 10; inactive means the rest.
test system: MDA-MB-468 breast; test: NCI-60 one-dose screen, 48 h (100 = growth as untreated, 0 = no growth, -100 = all killed); details: 10 µM unless noted

Compound	growth
COc1ccc(OC)c(NCC(=O)n2nc(/C=C\c3ccc(O)c(OC)c3)cc2/C=C\c2ccc(O)c(OC)c2)c1	12.1% (inactive)
CCCCCCCCCN(CCCCCCCCC)C(C)C(=O)c1ccc2cc(Br)c3ccccc3c2c1 (stereo unspecified)	99.2% (inactive)
CCN(CC)P(=O)(N(CC)CC)N(CCCSC/C=C(\C)CC/C=C(\C)CCC=C(C)C)CCCN1CCN(C)CC1	92.4% (inactive)
CC[C@H](Nc1ncnc2nc[nH]c12)c1nc2cccc(CC(=O)c3ccc(C(=O)NO)cc3)c2c(=O)n1-c1ccccc1	60.8% (inactive)
CON1C(=O)CC[C@]2(C)[C@H]3CC[C@@H]4C([C@@]5(C)CCC(=O)O5)CC[C@@]4(C)[C@]3(C)CC[C@H]2C1(C)C (stereo partly specified)	94.4% (inactive)
CCN(CC)S(=O)(=O)c1ccc(-c2nc(C(Cl)Cl)nc3cc(C)nn23)cc1	-33.6% (active)
Nc1nc2c(c3ncccc13)C(c1cccc(Br)c1)Cc1ncccc1-2 (stereo unspecified)	13.7% (inactive)
COc1ccc(Nc2ncccc2C(=O)NCc2cn(Cc3cccc(Oc4ccccc4)c3)nn2)c(OC)c1	14.8% (inactive)
COC(=O)[C@]1(C(C)C)N[C@H](c2cn(-c3ccccc3)nc2-c2ccccc2)[C@@H]2C(=O)N(c3ccc(Cl)cc3)C(=O)[C@@H]21	119% (inactive)
CCn1c(SCc2ccc(C)cc2)nnc1-c1nn(-c2ccc(Cl)cc2Cl)c(-c2ccc(Cl)cc2)c1C	6.59% (active)
O=C1/C(=C/c2ccccc2)CN(CCC(=O)N2C/C(=C\c3ccccc3)C(=O)/C(=C/c3ccccc3)C2)C/C1=C\c1ccccc1	66.9% (inactive)

Reference: PubChem BioAssay (NCI)
